Test results as given in PubChem BioAssay AID588458 (Sanford-Burnham Center for Chemical Genomics, 2011).
The whole screen tested about 360,000 compounds, of which about 3,000 (0.83%) were called active. The list comes from a sample in which actives are over-represented; it also holds similar structures and randomly drawn compounds. Values without a mark were called inactive. Cut-off read from the data, not from the text of the source: active = inhibition above about 50%; inactive = the rest.

What follows are molecules tested against DNA (cytosine-5)-methyltransferase 1 (Homo sapiens) (UniProt P26358) (assay: human DNMT1 methyltransferase inhibitors, primary screen, biochemical, molecular beacon, fluorescence, HinP1I cleavage, uHTS (AID 588458)). Conditions: at 10 µM, hits give high values.
Sequence of DNA (cytosine-5)-methyltransferase 1 (Homo sapiens) (P26358 504-1616 limits assumed): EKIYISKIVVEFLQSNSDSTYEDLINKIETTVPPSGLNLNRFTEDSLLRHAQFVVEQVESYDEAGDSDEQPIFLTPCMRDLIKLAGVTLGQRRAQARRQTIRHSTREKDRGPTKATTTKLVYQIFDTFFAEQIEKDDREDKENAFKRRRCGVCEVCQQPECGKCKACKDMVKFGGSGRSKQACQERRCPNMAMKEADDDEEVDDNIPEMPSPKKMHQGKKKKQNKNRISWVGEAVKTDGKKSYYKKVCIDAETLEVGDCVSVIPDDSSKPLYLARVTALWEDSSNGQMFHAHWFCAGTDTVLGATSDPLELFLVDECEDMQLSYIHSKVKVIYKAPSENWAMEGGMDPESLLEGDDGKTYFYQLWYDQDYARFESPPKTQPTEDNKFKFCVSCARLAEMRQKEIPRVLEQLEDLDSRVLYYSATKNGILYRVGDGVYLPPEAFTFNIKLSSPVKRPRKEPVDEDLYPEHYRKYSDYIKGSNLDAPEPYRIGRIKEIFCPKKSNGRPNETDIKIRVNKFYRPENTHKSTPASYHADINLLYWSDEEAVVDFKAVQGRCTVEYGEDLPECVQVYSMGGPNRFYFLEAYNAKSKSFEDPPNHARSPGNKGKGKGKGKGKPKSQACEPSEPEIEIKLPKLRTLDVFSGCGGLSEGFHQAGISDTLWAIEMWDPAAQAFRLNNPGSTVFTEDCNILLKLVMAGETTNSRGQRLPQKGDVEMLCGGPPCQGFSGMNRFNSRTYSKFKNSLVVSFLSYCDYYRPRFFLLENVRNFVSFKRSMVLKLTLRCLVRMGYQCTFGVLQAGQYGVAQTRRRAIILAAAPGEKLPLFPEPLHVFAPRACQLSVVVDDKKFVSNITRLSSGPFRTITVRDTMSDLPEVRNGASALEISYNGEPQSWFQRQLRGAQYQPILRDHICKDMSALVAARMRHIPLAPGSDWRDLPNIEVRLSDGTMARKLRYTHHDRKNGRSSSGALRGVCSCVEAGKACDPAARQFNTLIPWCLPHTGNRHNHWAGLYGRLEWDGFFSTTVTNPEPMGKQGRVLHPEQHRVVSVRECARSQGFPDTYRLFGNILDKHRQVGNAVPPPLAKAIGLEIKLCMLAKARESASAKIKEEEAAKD

Row | SMILES | inhibition (reported as % activation of signal)
1 | CC(C)c1cc(C(=O)N/N=C/c2ccoc2)c(O)c(C(C)C)c1 | 13.8%
2 | CN(Cc1ccc2nsnc2c1)Cc1nc(Cc2cccc(F)c2)no1 | 14.7%
3 | CC1CCCN(Cc2nc3c(c(=O)n(C)c(=O)n3C)n2CC(=O)c2ccccc2)C1 (stereo not drawn) | -2.35%
4 | CCCn1nnnc1NCc1ccc(CC)cc1 | 0.45%
5 | Cc1ccc(S(=O)(=O)N2CCN=C2SCc2c(F)cccc2Cl)cc1 | -1.13%
6 | O=C(COc1ccc(Cl)cc1)Nc1ccccc1CO | 0.96%
7 | CNc1cc(-c2c(OC)cccc2OC)ncn1 | 5.78%
8 | Cc1ccc2[nH]c(=O)c(-c3nc4c(C)cccn4c3NCc3ccco3)cc2c1 | 50.4% (active)
9 | COc1cccc(CN(C)CC(=O)Nc2sc3c(c2C#N)CCC3)c1 | -0.9%
10 | O=C(c1cccs1)N1CCC(c2nc3ccccc3s2)CC1 | 73.8% (active)
11 | O=[N+]([O-])c1cc(S(=O)(=O)Nc2cccc(Cl)c2)ccc1N=Nc1c(O)[nH]c2ccccc12 | 56.3% (active)
12 | COc1cc(OC)cc(C(=O)NNC(=O)Cc2cccs2)c1 | 7.66%
13 | C/C(=N/N1CCN(Cc2cccc3ccccc23)CC1)c1cccnc1 | -1.56%
14 | CCOc1ccc(CN2CCC(n3nccc3NC(=O)C3CC3)CC2)cc1CO | 55.5% (active)
15 | COc1cc2c(cc1OC)C(Cc1cc(OC)c(OC)cc1[N+](=O)[O-])=NCC2 | -13.1%
16 | O=c1[nH]c(SCc2cccc(F)c2)nc2ccccc12 | -0.9%
17 | O=C(O)C1CCC(CNS(=O)(=O)c2ccc(Br)cc2)CC1 (stereo not drawn) | 0.46%
18 | Cc1ccccc1CSCC(=O)NC(=O)NC(C)(C)C | -1.56%
19 | CCOC(=O)N1CCN(Cc2nc3c(c(=O)n(C)c(=O)n3C)n2Cc2ccccc2)CC1 | 1.29%
20 | COc1ccc2sc(-c3ccc(S(C)(=O)=O)cc3)c(-c3ccc(C(N)=O)cc3)c2c1 | 86.5% (active)
21 | CC(C(=O)NC1CCS(=O)(=O)C1)N1C(=O)/C(=C/c2ccc(Cl)cc2)SC1=S (stereo not drawn) | -2.43%
22 | Cc1cc2nc(-c3ccc(Cl)cc3)c(Cc3cccc(F)c3)n2c(C)c1Br | 37.2%
23 | COc1ccc(/C=C/C(=O)OCC(=O)N2CCN(S(=O)(=O)c3ccc(C)cc3C)CC2)cc1OC | -0.56%
24 | CCOC(=O)c1sc(N(Cc2ccccc2)C(=O)CN2C(=O)CN(C)C2=O)nc1C | -3.6%

Row | SMILES | inhibition (reported as % activation of signal)
25 | CCOc1ccc(NC(=O)c2ccc(NC(=O)COC(=O)c3ccc(NC(=O)CC#N)cc3)cc2)cc1 | 61.4% (active)
26 | O=C(CC1C(=O)NCCN1Cc1ccc(-c2ccccc2)cc1)NCc1ccncc1 (stereo not drawn) | -12.2%
27 | Cc1cc(C)nc(NS(=O)(=O)c2ccc(N/C=C\C(=O)c3cccs3)cc2)n1 | -0.17%
28 | CC1CCN(C(=O)CCc2nnc3ccc(NCc4ccco4)nn23)CC1 | -2.17%
29 | COc1ccc(Br)cc1/C=N/Nc1ccc(S(=O)(=O)Nc2ccccc2C(=O)O)cc1[N+](=O)[O-] | 97.5% (active)
30 | O=C1CC(c2ccccc2)CC(O)=C1C=NCCN1CCOCC1 (stereo not drawn) | 0.18%
31 | Cc1ccc(C)n1-c1ccncc1 | -0.41%
32 | CCOc1ccc(-n2cnnn2)cc1S(=O)(=O)N1CCC(C)CC1C (stereo not drawn) | 4.44%
33 | C=CCNC(=O)COC(=O)CNC(=O)c1cc(Cl)cc([N+](=O)[O-])c1 | 6.93%
34 | CC1C(=O)N(Cc2cn(CC3CCCCC3)nn2)CCS(=O)(=O)N1Cc1ccc(-c2cccc(N(C)C)c2)cc1 (stereo not drawn) | -9.42%
35 | Cc1cc(C)n2nc(C(=O)N(C)C(c3ccccc3)c3ccccc3)nc2n1 | 2.32%
36 | O=C(COC(=O)c1cc(=O)[nH]c2ccccc12)Nc1nc(-c2cccc(Br)c2)cs1 | -21.4%
37 | Cc1c(C(=O)NCc2ccc(C#N)cc2)sc(=O)n1Cc1ccc(C(=O)N(C)C)cc1 | 4.99%
38 | CCN(CC)c1ccc(NC(=O)c2ccc(Cl)nc2)cc1 | -2.12%
39 | CC1(C(=O)NCc2ccc(F)c(F)c2)Cc2c(-c3ccc4c(c3)OCO4)ccnc2O1 (stereo not drawn) | -0.89%
40 | COc1ccc2[nH]c(=O)c(-c3noc(-c4ccc(F)cc4)n3)cc2c1 | 95.2% (active)
41 | CC(C)n1ncc2c(C(=O)N3CCN(Cc4cccs4)CC3)cc(C3CC3)nc21 | 2.36%
42 | COc1ccc(N2C(=O)CNC2=S)cc1 | 0.19%
43 | Cc1cc(C(=O)N2CCCC2(C)C(=O)O)c(C)o1 (stereo not drawn) | 8.96%
44 | CC(C)C(=O)Nc1ccc2c(c1)oc1ccccc12 | -5.97%
45 | COc1ccc(S(=O)(=O)N2CCC(C(=O)OCC(=O)c3ccccc3)CC2)cc1[N+](=O)[O-] | 6.89%
46 | CCOc1cc(/C=C/C(=O)OCC(=O)NCCN2C(=O)CSC2=O)ccc1OCC(C)C | 8.03%
47 | CCOC(=O)C1=C(O)/C(=C/c2ccc(OCC(=O)Nc3ccc(C)cc3)cc2)N=C1C | 26.9%
48 | COC(=O)c1ccccc1NC(=O)C1(S(=O)(=O)c2ccc(Cl)cc2)CC1 | -0.08%

Row | SMILES | inhibition (reported as % activation of signal)
49 | O=C(O)CSc1ccc(S(=O)(=O)N2CCCC2)cn1 | -4.98%
50 | O=C(/C=C/c1cnc2ccccc2n1)NC1CCCCCC1 | -5.96%
51 | COc1ccc(OC)c(NC(=O)c2cc(-c3cc(F)ccc3OCC3CCCO3)n[nH]2)c1 (stereo not drawn) | 105% (active)
52 | CCc1ccc(NC(=O)CS(=O)CC(=O)NCCCc2ccccc2)cc1 (stereo not drawn) | 58.9% (active)
53 | CCNC(=O)C1CCCN(C(=O)c2cc(F)ccc2C)CC1 (stereo not drawn) | 58% (active)
54 | O=C(COc1ccccc1)Nc1ccc(F)cc1 | 2.46%
55 | CN(Cc1cc2cc(F)ccc2[nH]1)Cc1nc(-c2cnccn2)no1 | 0.73%
56 | Nc1nc2c(ncn2[C@@H]2O[C@H](CNS(=O)(=O)N3CCc4ccccc4C3)[C@@H](O)[C@H]2O)c(=O)[nH]1 | 0.15%
57 | O=C(c1ccc(Cl)cc1)n1cnc2ccccc21 | 8.27%
58 | O=C(CN1CCN(c2ncccn2)CC1)Nc1ccccc1C(F)(F)F | 1.55%
59 | CCC(C)(C)NC(=O)CN(C(=O)CCC(=O)Nc1cc(C)ccn1)c1ccc2c(c1)OCCO2 | -0.26%
60 | CCC(C)OC(=O)C(C)Oc1ccc(-c2ccccc2)cc1 (stereo not drawn) | -3.17%
61 | CC(=O)c1ccc(NC(=O)CCNS(=O)(=O)c2cc(Br)cnc2N)cc1 | 2.08%
62 | CCc1ccc(C(=O)C(C)OC(=O)CN2C(=O)NC3(CCCC3)C2=O)cc1 (stereo not drawn) | 3.64%
63 | CCOc1ccccc1NC(=S)C(=C([O-])c1ccc2c(c1)OCCO2)[n+]1ccc(CC)cc1 | -14.6%
64 | COc1ccc(C)cc1NC(=O)CCCN1C(=O)NC(C)(C)C1=O | 2.66%
65 | O=C(CN1C(=O)c2cccnc2Oc2ccc(Cl)cc21)NCCc1ccccc1 | -0.09%
66 | COC(=O)/C=C\C(=O)Nc1cccc([N+](=O)[O-])c1 | 1.93%
67 | CC1(C(=O)NS(=O)(=O)c2ccccc2)CCN1C(=O)C/C=C/c1ccccc1 (stereo not drawn) | 84.5% (active)
68 | COc1ccc(S(=O)(=O)N2CCC(C(=O)NCCC(=O)Nc3ccccc3OC)CC2)cc1 | 3.13%
69 | Cc1ccc(NC(=O)Cn2c(=O)n(CCC(=O)NC3CCN(Cc4ccccc4)CC3)c(=O)c3ccccc32)cc1 | 1.32%
70 | O=C(CSc1nc2ccccc2c(=O)[nH]1)Nc1nc(-c2ccc(Br)cc2)cs1 | 93.2% (active)
71 | O=S(=O)(NCCc1ccc(Cl)cc1)c1cccs1 | -0.79%
72 | COc1ccccc1N(CC(=O)Nc1ccc(C(F)(F)F)cc1)S(C)(=O)=O | 7.89%

Row | SMILES | inhibition (reported as % activation of signal)
73 | CCOc1ccc2[nH]c(=S)sc2c1 | 0.55%
74 | CC(C)c1ccc(Nc2nnc(SCC(=O)c3nnc(-c4ccccc4)o3)s2)cc1 | 79.2% (active)
75 | CCOC(=O)c1c(-c2cccc(N)c2)cn2ccccc12 | 2.56%
76 | N#CCC(=O)Nc1ccc(C(=O)OCC(=O)Nc2sc3c(c2C#N)CCCC3)cc1 | -11.8%
77 | N#Cc1cc([N+](=O)[O-])ccc1NCC1CCCO1 (stereo not drawn) | 0.79%
78 | CCCCN1CC(CO)Oc2cccc(F)c2S1(=O)=O (stereo not drawn) | 0.29%
79 | COc1ccccc1NC(=O)Nc1nnc(Cc2ccc(F)cc2)s1 | 9.56%
80 | Cc1cc(O)c(C(=O)/C=C/c2c(F)c(F)c(F)c(F)c2F)c(=O)o1 | 59.4% (active)
81 | Cc1oc(CC(C)C)c(CN2CCCC2)c1C(=O)O | -0.29%
82 | C/C=C\C=C\C(=O)N1CC2(CC(c3cccc(NC(=O)/C(C)=C\C)c3)=NO2)C[C@H]1C(N)=O (stereo partly drawn) | -7.28%
83 | Cc1cc(NC(=O)C(C)SCC(=O)Nc2cccc(S(=O)(=O)N3CCCCCC3)c2)no1 (stereo not drawn) | 3.04%
84 | COc1ccc(Cl)cc1NC(=O)CCS(=O)(=O)c1ccc(Br)cc1 | 94.1% (active)
85 | O=C(Nc1ccc(N2CCN(C(=O)C3CC3)CC2)cc1)c1cccs1 | -1.58%
86 | CCN(Cc1ccncc1)C(=O)CCc1ccccc1 | -1.63%
87 | O=C(CCN1C(=O)C2C3C=CC(C3)C2C1=O)Oc1ccc2ccccc2c1 (stereo not drawn) | -3.47%
88 | COc1cc(OC)cc(-c2sc3ccc(OC)cc3c2-c2ccc3cc[nH]c3c2)c1 | -17.8%
89 | CCCNC(=O)c1cc(C2CCCN(C(=O)c3ccc4c(c3)CCO4)C2)on1 (stereo not drawn) | -0.91%
90 | Cc1c(-c2ccccc2)n[nH]c1C(=O)N=Nc1c(O)[nH]c2ccccc12 | 47.8%
91 | CCC(=O)Nc1ccc(C(=O)NNC(=O)c2ccc(Cl)cc2)cc1 | -1.31%
92 | Cc1ccn2c(=O)nc(SCC(=O)NCc3ccc(F)cc3)nc2c1 | -6.32%
93 | COc1cccc(NC(=O)CSc2nccn(-c3ccc4c(c3)OCCO4)c2=O)c1 | 0.94%
